Test results taken from PubChem BioAssay (EPA / NIEHS).
Activity calls are given as the source filed them. How the source made its calls: active means hit-call score of the fitted dose curve at least 0.9, where 1 is the maximum; inactive means score below 0.9.

Experiment: CEETOX_H295R_ESTRADIOL: CeeTox H295R High-throughput Steroidogenesis Assay for Estradiol (AID 2283440);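 further: estradiol secreted into medium quantified by LC-MS/MS after dansyl derivatisation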
Details: actives raise or lower the signal
Description: CEETOX_H295R is a cell-based, multiplexed-readout assay that uses H295R, a human adrenal gland cell line, with measurements taken at 48 hours after chemical dosing in a 96-well plate.CEETOX_H295R_ESTRADIOL is one of 23 assay component(s) measured or calculated from the CEETOX_H295R assay. It is designed to make measurements of hormone induction, a form of inducible reporter, as detected with absorbance signals by HPLC-MS-MS technology.Data from the assay component CEETOX_H295R_ESTRADIOL was analyzed into 1 assay endpoint. This assay endpoint, CEETOX_H295R_ESTRADIOL, was analyzed with bidirectional fitting relative to DMSO as the negative control and baseline of activity. […] To generalize the intended target to other relatable targets, this assay endpoint is annotated to the steroid hormone intended target family, where the subfamily is estrogens.
Cell culture and media preparation procedures were conducted in accordance with OECD Test No. 456 guidelines, with minor modifications. H295R cells (ATCC CRL-2128) were expanded for 5 passages and frozen in batches in liquid nitrogen. Prior to the steroidogenesis assay, H295R cells were thawed and passed at least 4 times. The maximum passage was 10. Cells were maintained in a 1:1 mixture of DMEM/F12 supplemented with 5ml/L ITS+ Premix (BD Bioscience) and 12.5 ml/L Nu-Serum (BD Bioscience). After seeding cells into 96-well plates at 50-60% confluency, cells were allowed to adhere overnight. Prior to chemical testing, culture medium was replaced with 175 uL medium containing 10 uM forskolin to stimulate steroidogenesis for 48 hours. Following prestimulation, forskolin medium was replaced with medium containing test chemical solubilized in DMSO (ensuring a final concentration of 0.1% DMSO). Test chemicals were incubated for 48 hours, then the medium was removed and split into 2 vials containing approximately 75uL each, and stored at -80 C prior to hormone analysis. For steroid quantification, media samples were shipped to OpAns, LLC (Durham, NC) on dry ice, and samples were thawed to room temperature prior to liquid-liquid extraction. Steroid hormones were extracted from media samples using methyl tertbutyl ether (MTBE). An extra derivatization with dansyl chloride was included for estrogen (estrone and estradiol) detection only. Steroid hormones were separated by HPLC, eluted using a reverse phase C18 gradient with electrospray positive ionization, followed by quantification by tandem mass spectrometry (MS/MS). Data were acquired on a MassHunter Workstation Acquisition version B03.01 (Agilent Technologies, Inc.) and processed using MassHunter Quantitative Analysis for QQQ. Accuracy was determined for each hormone analyte from 3 standards to determine upper and lower limits of quantification (ULOQ and LLOQ, respectively) using a 7-point standard curve. Precision and accuracy of the extraction and quantification methods were calculated as the percent relative standard deviation (%RSD) of the spiked standards and percent spiked standard recovered, respectively. […] Test medium was removed following chemical exposure, and cell viability was evaluated in the same wells by MTT. MTT procedures were as follows: after removal of test medium, 500 uL of 0.5 mg/ml of 3-[4,5-dimethylthiazol-2-y]2,5-diphenyltetrazoliumbromide solution was added to the cells. Following a 4-hour incubation at 37 C and 5% CO2 to allow formazan-crystal formation, the MTT solution was removed and blue formazan salt crystals were solubilized using 500uL anhydrous isopropanol with shaking for 20 minutes. Absorbance was read at 570 and 650nm using a Packard Fusion microplate reader. Background correction of absorbance units was used to determine percent change relative to controls. […] When a test chemical reduced cell viability to 20% - 70%, the test chemical was diluted 10-fold and re-evaluated, but if cell viability was <20%, then the test chemical was diluted 100-fold and re-evaluated. […]

Structure (SMILES)	AC50	outcome
CCOCn1c(-c2ccc(Cl)cc2)c(C#N)c(Br)c1C(F)(F)F	4.19 µM (active)	
Oc1cccc(-c2ccccc2)c1		inactive
O=[N+]([O-])c1ccc(Nc2ccccc2)cc1		inactive
CCC[CH2][Sn]([Cl])([Cl])[CH2]CCC		inactive
CCCSP(=S)(OCC)Oc1ccc(SC)cc1 (stereo unspecified)		inactive
CCCCCCCCCCCCN(C)C		inactive
OC(Cc1ccccc1Cl)(Cn1cncn1)C1(Cl)CC1 (stereo unspecified)	3.86 µM (active)	
CC(C)(C)c1cc([N+](=O)[O-])cc(C(C)(C)C)c1O		inactive
CC(C)=CC1C(C(=O)OCc2cccc(Oc3ccccc3)c2)C1(C)C (stereo unspecified)		inactive
CC(C)(COCC1CO1)COCC1CO1 (stereo unspecified)		inactive
Oc1c(Br)cc(Br)cc1Br		inactive
